Assay results reported in PubChem BioAssay (NCI).
This is part of a sample that, as a whole, favours compounds with a hit. Of some 83,000 tested, about 20% had one in any assay.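 Growth was measured after 48 h exposure to one concentration of compound in 96-well plates. Values under 10 count as active.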 A number with no mark means an inactive call. Calls of active or inactive are those of the source.

test system: 786-0 renal; test: NCI-60 one-dose screen, 48 h (100 = growth as untreated, 0 = no growth, -100 = all killed); details: 10 µM unless noted

SMILES	growth
CCC1S/C(=N\N=C(/C)c2ccco2)N(c2ccccc2)C1=O (stereo not drawn)	96.9%
C#C[C@H](O)/C=C/CCCCCCC#C[C@H](O)CC[C@@H](O)C#CCCCCCC/C=C/[C@@H](O)C#C	64.6%
O=[N+]([O-])c1cccc2cc(S(=O)(=O)O)ccc12	100%
Nc1ccc(S(=O)(=O)Nc2cc(I)cc(I)c2)cc1	95.5%
O=C(Nc1ccc(-n2cc(-c3ccncc3)c(-c3ccc(O)c(Cl)c3)n2)cc1)Nc1cc(C(F)(F)F)cc(C(F)(F)F)c1	50.5%
O[C@@H]1CCO[C@H](c2ccc3ccccc3c2)C1	98.7%
COc1cc(Cn2cc3c(c2)-c2onc(CO)c2CC3)cc(OC)c1OC	90.9%
CN(C)CCS(=O)(=O)Nc1cc(-c2ccc3ncnc(Nc4ccc(F)c(Cl)c4)c3c2)cnc1Cl	12.8%
CCN(CC)c1ccc(C2CC(c3cc(OC)c(OC)c(OC)c3)=NN2)cc1 (stereo not drawn)	23.5%
CCn1cc(C(=O)O)c(=O)c2cc(F)c(N3CCN(CC(=O)Nc4ccc(C(C)=O)cc4)CC3)cc21	98%
CCOc1ccc(-n2c(-c3cc(OC)c(OC)c(OC)c3)nnc2-c2ccc(OC)cc2N)cc1	89.5%
COc1ccc(/C(=C/c2cc(OC)c(OC)c(OC)c2)[N+](=O)[O-])cc1	-44.3% (active)
O=C(Nc1cccc([N+](=O)[O-])c1)Nc1cccc([N+](=O)[O-])c1	71.7%
COc1ccc(-c2nn(-c3ccc(NC(=O)Nc4cc(C(F)(F)F)cc(C(F)(F)F)c4)cc3)cc2-c2ccncc2)cc1Cl	1.94% (active)
O=c1c2ccccc2sc2c(NCCCNCCO)nc3ccccc3c12	41.3%
O=C(NNC(=O)c1ccc([N+](=O)[O-])cc1)c1ccc([N+](=O)[O-])cc1	95%
CCN(CC)C(=O)C1CCN(C(=O)c2ccccc2)CC1	97.3%
O=S(=O)(O)c1ccc(F)cc1	103%
Cc1cc(SCc2ccc(Cl)cc2Cl)nc(SCc2ccc(Cl)cc2Cl)n1	103%
CCOC(=O)c1noc2c1CCc1cn(Cc3cc(OC)cc(OC)c3)cc1-2	101%

SMILES	growth
CC(C)(C)C(=O)Nc1nc2c(s1)CCc1ccn(S(=O)(=O)c3ccccc3)c1-2	81.8%
CCCCCCCCCCCCCCCCNc1ccccc1	81.4%
Cc1nc(N)nc(SCc2ccccc2)c1Br	88.9%
O=S(c1ccccc1)c1ccc2nnnn2n1 (stereo not drawn)	104%
O=C1COc2ccccc2C(=O)N1CCCCN1CCCCC1	82.4%
O=C(COc1ccc(Cl)cc1Cl)N1N=C(c2ccc(Cl)cc2Cl)CC1(O)c1cc(F)c(Cl)cc1Cl (stereo not drawn)	101%
CC(CCC(=O)O)[C@H]1CCC2C3C(=O)C[C@@H]4CC(=O)CC[C@]4(C)C3CC(=O)[C@@]21C (stereo partly drawn)	106%
COc1ccc(-c2nn(-c3ccc(NC(=O)Nc4ccc(Cl)c(C(F)(F)F)c4)cc3)cc2-c2ccncc2)cc1Cl	-33.7% (active)
O=C1COc2ccccc2C(=O)N1CCCCNc1ccccc1	70.8%
O=C1CCC(c2c(O)cc(O)c3c(=O)c(O)c(-c4ccc(O)c(O)c4)oc23)N1 (stereo not drawn)	99.6%
CCCCCCCCCCCCCCCC(=O)NS(=O)(=O)OC[C@H]1O[C@@H](n2cnc3c(N)ncnc32)[C@H](O)[C@@H]1O	-69.6% (active)
CN(CCNCc1ccccn1)CCNCc1ccccn1	-3.78% (active)
CCN(CC)CCNCC(O)Cc1ccc(OC)cc1 (stereo not drawn)	98.5%
CN1CCN(Cn2nc(-c3cc(Cl)cc(Cl)c3Cl)n(/N=C/c3ccc(Cl)cc3)c2=S)CC1	89.1%
Cn1cnc([N+](=O)[O-])c1N1c2ccncc2Sc2ccncc21	110%
O=C(O)c1cccc2oc(-c3ccccc3O)nc12	59.5%
Nn1c(CN2CCN(c3cc4c(cc3F)c(=O)c(C(=O)O)cn4C3CC3)CC2)n[nH]c1=S	97.3%
Cc1ccc2nc(-c3ccc(-n4on4-c4ccc(/C=C/c5ccc(-n6on6-c6ccc(-c7nc8ccc(C)cc8s7)cc6)cc5S(=O)(=O)O)c(S(=O)(=O)O)c4)cc3)sc2c1	98.2%
CC(C)(C)NCC(O)COc1c(Br)c(Br)c(Br)c2c1OC(C)(C)C2 (stereo not drawn)	-91.6% (active)

test system: COLO 205 colon; test: as above; details: 10 µM unless noted

SMILES	growth
CCC1S/C(=N\N=C(/C)c2ccco2)N(c2ccccc2)C1=O (stereo not drawn)	117%
C#C[C@H](O)/C=C/CCCCCCC#C[C@H](O)CC[C@@H](O)C#CCCCCCC/C=C/[C@@H](O)C#C	79.8%
O=[N+]([O-])c1cccc2cc(S(=O)(=O)O)ccc12	105%
Nc1ccc(S(=O)(=O)Nc2cc(I)cc(I)c2)cc1	123%
O=C(Nc1ccc(-n2cc(-c3ccncc3)c(-c3ccc(O)c(Cl)c3)n2)cc1)Nc1cc(C(F)(F)F)cc(C(F)(F)F)c1	28.6%
O[C@@H]1CCO[C@H](c2ccc3ccccc3c2)C1	106%
COc1cc(Cn2cc3c(c2)-c2onc(CO)c2CC3)cc(OC)c1OC	107%
CN(C)CCS(=O)(=O)Nc1cc(-c2ccc3ncnc(Nc4ccc(F)c(Cl)c4)c3c2)cnc1Cl	-80% (active)
CCN(CC)c1ccc(C2CC(c3cc(OC)c(OC)c(OC)c3)=NN2)cc1 (stereo not drawn)	-25.7% (active)
CCn1cc(C(=O)O)c(=O)c2cc(F)c(N3CCN(CC(=O)Nc4ccc(C(C)=O)cc4)CC3)cc21	121%
CCOc1ccc(-n2c(-c3cc(OC)c(OC)c(OC)c3)nnc2-c2ccc(OC)cc2N)cc1	51%
COc1ccc(/C(=C/c2cc(OC)c(OC)c(OC)c2)[N+](=O)[O-])cc1	-51.5% (active)
O=C(Nc1cccc([N+](=O)[O-])c1)Nc1cccc([N+](=O)[O-])c1	59.1%
COc1ccc(-c2nn(-c3ccc(NC(=O)Nc4cc(C(F)(F)F)cc(C(F)(F)F)c4)cc3)cc2-c2ccncc2)cc1Cl	-33.4% (active)
O=c1c2ccccc2sc2c(NCCCNCCO)nc3ccccc3c12	-78.9% (active)
O=C(NNC(=O)c1ccc([N+](=O)[O-])cc1)c1ccc([N+](=O)[O-])cc1	115%
CCN(CC)C(=O)C1CCN(C(=O)c2ccccc2)CC1	106%
O=S(=O)(O)c1ccc(F)cc1	114%
Cc1cc(SCc2ccc(Cl)cc2Cl)nc(SCc2ccc(Cl)cc2Cl)n1	113%
CCOC(=O)c1noc2c1CCc1cn(Cc3cc(OC)cc(OC)c3)cc1-2	115%

SMILES	growth
CC(C)(C)C(=O)Nc1nc2c(s1)CCc1ccn(S(=O)(=O)c3ccccc3)c1-2	112%
CCCCCCCCCCCCCCCCNc1ccccc1	113%
Cc1nc(N)nc(SCc2ccccc2)c1Br	105%
O=S(c1ccccc1)c1ccc2nnnn2n1 (stereo not drawn)	98%
O=C1COc2ccccc2C(=O)N1CCCCN1CCCCC1	87.6%
O=C(COc1ccc(Cl)cc1Cl)N1N=C(c2ccc(Cl)cc2Cl)CC1(O)c1cc(F)c(Cl)cc1Cl (stereo not drawn)	95.4%
CC(CCC(=O)O)[C@H]1CCC2C3C(=O)C[C@@H]4CC(=O)CC[C@]4(C)C3CC(=O)[C@@]21C (stereo partly drawn)	119%
COc1ccc(-c2nn(-c3ccc(NC(=O)Nc4ccc(Cl)c(C(F)(F)F)c4)cc3)cc2-c2ccncc2)cc1Cl	-74.5% (active)
O=C1COc2ccccc2C(=O)N1CCCCNc1ccccc1	101%
O=C1CCC(c2c(O)cc(O)c3c(=O)c(O)c(-c4ccc(O)c(O)c4)oc23)N1 (stereo not drawn)	112%
CCCCCCCCCCCCCCCC(=O)NS(=O)(=O)OC[C@H]1O[C@@H](n2cnc3c(N)ncnc32)[C@H](O)[C@@H]1O	-62.8% (active)
CN(CCNCc1ccccn1)CCNCc1ccccn1	-5.61% (active)
CCN(CC)CCNCC(O)Cc1ccc(OC)cc1 (stereo not drawn)	111%
CN1CCN(Cn2nc(-c3cc(Cl)cc(Cl)c3Cl)n(/N=C/c3ccc(Cl)cc3)c2=S)CC1	118%
Cn1cnc([N+](=O)[O-])c1N1c2ccncc2Sc2ccncc21	89.6%
O=C(O)c1cccc2oc(-c3ccccc3O)nc12	12.4%
Nn1c(CN2CCN(c3cc4c(cc3F)c(=O)c(C(=O)O)cn4C3CC3)CC2)n[nH]c1=S	121%
Cc1ccc2nc(-c3ccc(-n4on4-c4ccc(/C=C/c5ccc(-n6on6-c6ccc(-c7nc8ccc(C)cc8s7)cc6)cc5S(=O)(=O)O)c(S(=O)(=O)O)c4)cc3)sc2c1	119%
CC(C)(C)NCC(O)COc1c(Br)c(Br)c(Br)c2c1OC(C)(C)C2 (stereo not drawn)	-58.3% (active)
